Compounds with a hit are over-represented: about 6.1% of the library has one in this group of screens.
TGFb inhibitor = TGF-b pathway inhibition. Potency, µM (highest dose often 46.1 µM), for inactives: at the highest dose activity, negative = inhibition, most hits filed as inhibitors. HepG2 CAGA-GFP TGF-b/SMAD3 reporter, GFP fluorescence, 18 h; TGF-beta stimulated, 500 pg/mL final. AID 588855. 410,000 compounds, 1.2% hits; also: % is scaled to controls: 0 for no effect and ±100 for the full control effect; nearly all actives have a fitted effect of over 65% in size
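Inhibition of TGF-beta-driven CAGA-GFP reporter expression in HEPG2 cells is measured by cellular GFP fluorescence after 18 h stimulation with 500 pg/mL recombinant TGF-beta in 1% FBS medium at 37 degrees C.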
Gal4-VP16 FLuc = counter-screen for ROR gamma inhibitors: Gal4-VP16 reporter; Drosophila S2 Gal4-VP16 UAS-luciferase, luminescence, 20 h; Potency, µM (doses to about 53.6 µM), inactives show top-dose activity, negative = inhibition, hits mostly inhibitors; 310,000 compounds, 3.5% hits; AID 2546;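 also: Gal4-VP16 expression switched on by copper sulfate through the metallothionein promoter; % is scaled to controls: 0 for no effect and ±100 for the full control effect; nearly all actives have a fitted effect of over 50% in size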
HepG2 viability = counter-screen for TGF-b inhibitors: cytotoxicity in HepG2 cells. 410,000 compounds, 0.76% hits. Potency, µM (titrated, usually from 46.1 µM), for the others: top-dose activity change, negative = cytotoxicity, usual class: cytotoxic. HepG2 CAGA-GFP viability, ATP luminescence, 18 h. AID 588856
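HepG2 CAGA-GFP cells (1000/well, DMEM with 1% FBS) received compound, then TGF-beta at 500 pg/mL final, and were incubated 18 hours at 37 degrees C. Viability was read by CellTiter-Glo luminescence. Media-only wells were set as complete cell-killing and DMSO as no toxicity.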
ATXN2 expr inh = inhibitors of ATXN2 expression; HEK-293 ATXN2-luciferase reporter, luminescence, 24 h; Potency, µM (top dose mostly 57 µM), without a hit: at the top dose activity change, negative = inhibition, usual class: inhibitors; 360,000 compounds, 0.72% hits; also: % is scaled to controls: 0 for no effect and ±100 for the full control effect; nearly all actives have a fitted effect of over 55% in size
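ATXN2-luciferase reporter cells (luciferase flanked by upstream and downstream ATXN2 gene portions) were treated 24 h at 37 °C with compounds at up to 57 uM. SteadyGlo luminescence gave expression; GF-AFC fluorescence gave viability.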
S2 tox = viability counter-screen for ATXN expression inhibitors | S2 cells (HEK-293 line with an ATXN2-luciferase reporter) viability, CellTiter-Fluor protease fluorescence, 24 h | Potency, µM (highest dose often 56.7 µM), actives largely listed as cytotoxic | 400,000 compounds, 0.49% hits; also: nearly all actives have a fitted effect of over 40% in size
RORgamma inh = blocks mouse ROR gamma transcriptional activity; P51450; Drosophila S2 Gal4-RORgamma UAS-luciferase reporter, 20 h; Potency, µM (doses to about 53.6 µM), for the others: at the highest dose activity change, negative = inhibition, most hits filed as inhibitors; 310,000 compounds, 5.4% hits; AID 2551; also: % is scaled to controls: 0 for no effect and ±100 for the full control effect; nearly all actives have a fitted effect of over 60% in size
Target sequence (P51450 whole entry, looked up, the tested form may be a part): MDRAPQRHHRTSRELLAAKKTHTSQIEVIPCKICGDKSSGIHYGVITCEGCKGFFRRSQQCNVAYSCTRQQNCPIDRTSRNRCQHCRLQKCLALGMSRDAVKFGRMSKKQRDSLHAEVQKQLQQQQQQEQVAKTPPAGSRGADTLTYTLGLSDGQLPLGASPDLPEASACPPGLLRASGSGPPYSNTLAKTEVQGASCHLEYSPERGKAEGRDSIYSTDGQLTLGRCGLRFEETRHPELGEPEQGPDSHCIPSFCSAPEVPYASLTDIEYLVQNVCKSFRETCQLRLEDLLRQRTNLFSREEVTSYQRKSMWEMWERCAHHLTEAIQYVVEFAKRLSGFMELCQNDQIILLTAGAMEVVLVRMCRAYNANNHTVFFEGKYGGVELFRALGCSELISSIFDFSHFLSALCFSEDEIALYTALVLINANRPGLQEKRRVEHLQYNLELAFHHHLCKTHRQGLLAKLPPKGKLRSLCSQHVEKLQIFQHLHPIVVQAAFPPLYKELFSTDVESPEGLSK
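Stably transfected Drosophila Schneider cells are the test system, with ROR gamma fused to Gal4 and luciferase under UAS control; luminescence is read after 20 hr of 700 uM copper sulfate induction at ambient temperature.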
* hit, by the source's call; i = inactive; ? = inconclusive; . = no result given; [ ] = remark or other dose. Calls follow the shape of the dose curve; as a rule, active = well fitted curve in the direction sought with a large enough effect; inconclusive = small, poorly fitted or top-dose-only effect, or another doubt; inactive = no such curve, though single readings can be large; an effect the other way counts as inactive or inconclusive. Potency is read from the fitted curve at half-maximal effect.

SMILES	TGFb inhibitor	Gal4-VP16 FLuc	HepG2 viability	ATXN2 expr inh	S2 tox	RORgamma inh
COCCCNC(=O)N1c2ccccc2Sc2ccccc21	0%	-11%	0%	3%	i	26%
Cc1ccc(CN2CC(C(=O)Nc3nc(C)cs3)CC2=O)cc1 (configuration not stated)	2%	.	3%	.	i	.
COC(=O)/C=C/S(=O)(=O)c1ccc(NC(C)=O)cc1	20%	5µM*	-15%	.	.	5µM*
O=C(NCc1n[nH]c(=S)n1-c1cccc(Cl)c1)c1cccs1	-27%	0%	-14%	-15%	i	-2%
C/C(=N\NC(=O)c1ccccc1N)c1ccc(NC(=O)Cc2ccccc2)cc1	18%	0%	-4%	14%	i	7%
CC1(C)CC[C@]2(C(=O)O[C@@H]3O[C@H](CO)[C@@H](O)[C@H](O)[C@H]3O)CC[C@]3(C)C(=CCC4[C@@]5(C)CC[C@H](O[C@@H]6O[C@H](C(=O)O)[C@@H](O[C@H]7OC[C@@H](O)[C@@H](O)[C@@H]7O)[C@H](O)[C@H]6O)C(C)(C)C5CC[C@]43C)[C@@H]2C1 (some centres not stated)	23%	.	-9%	9%	i	.
CCCN1Cc2cccc(C(=O)Nc3ccc(C(C)=O)cc3)c2C1=O	23%	.	0%	12%	i	.
CC(OC(=O)c1ccc(S(C)(=O)=O)c([N+](=O)[O-])c1)C(=O)NC1C2CC3CC(C2)CC1C3 (configuration not stated)	3.2µM*	.	-101%	?	3.2µM*	.
C=CCc1cccc(C=Nc2ccc(Br)cc2)c1O	2%	-18%	1%	.	i	5%
COc1cc(C2CC(=O)c3c([nH]c(C(=O)OCc4ccc(C)cc4)c3C)C2)cc(OC)c1OC (configuration not stated)	?	.	-27%	.	.	.
Cc1[nH]c(=O)c(C(=O)/C=C/c2ccccc2F)c2c1CCCC2	?	5.6µM*	-85%	8.9µM*	28µM*	5.6µM*
Cc1ccc(/C=N/Nc2nc(C)cc(C)n2)cc1	2%	1%	5%	-4%	i	10µM*
O=C(CCc1cccnc1)NCC1Cc2cccc(-c3ncccn3)c2O1 (configuration not stated)	.	.	.	.	i	.
COCCNc1nc(NCc2ccc(NC(C)=O)cc2)c2sc(-c3ccccc3)cc2n1	?	.	-105%	22µM*	.	.
Cc1ccc2oc(/N=C(\N)NC(=O)C3CC3)nc2c1	-18%	?	-17%	.	?	7.1µM*
CCOc1cccc2sc(NC(=O)c3ccc(S(=O)(=O)N4CCCCC4C)cc3)nc12 (configuration not stated)	-9%	.	0%	.	.	.
CCOC(=O)c1sc(NC(=O)c2ccc(Cl)s2)cc1C	0%	?	4%	26%	i	?
CCN(C(=O)c1cc2c(s1)-c1c(C)cccc1OC2)c1ccccc1F	?	.	-5%	11%	i	.
O=C(COc1ccccc1[N+](=O)[O-])N/N=C/C=C/c1ccco1	-19%	?	-19%	25%	i	?
Clc1cccc(CSc2nnc(-c3cccnc3)n2Cc2ccco2)c1	-6%	?	-9%	-21%	i	16µM*
CCCCN=Cc1c(C)[nH]n(-c2ccccc2)c1=S	?	2.5µM*	-73%	-9%	?	0.63µM*
Cc1ccc(-n2nc3cc(C)c(NC(=S)NC(=O)/C=C/c4ccco4)cc3n2)cc1	1%	5µM*	-11%	39%	i	2.2µM*
CC(O)(c1ccccc1)c1nc(/C=C/c2ccccc2)cs1 (configuration not stated)	-19%	.	-27%	1%	?	.
COc1ccc(Cl)c(Cn2c(NCc3ccco3)nc3c2c(=O)n(C)c(=O)n3C)c1	-32%	0.0089µM*	5%	-15%	i	-43%
O=C(NC(=S)Nc1cc(Cl)ccc1N1CCOCC1)c1ccccc1[N+](=O)[O-]	-21%	3.5µM*	-32%	-29%	i	3.5µM*
SMILES	TGFb inhibitor	Gal4-VP16 FLuc	HepG2 viability	ATXN2 expr inh	S2 tox	RORgamma inh
CN(C)S(=O)(=O)Oc1ccsc1C(=O)Nc1ccc(Cl)cc1	0%	25µM*	-22%	47%	i	-41%
CCc1cc2c(SCc3nc4sc(C(C)=O)c(C)c4c(=O)[nH]3)ncnc2s1	0%	?	-12%	-35%	i	10µM*
O=C(NCc1ccccc1)C(=O)NCC(c1ccco1)S(=O)(=O)c1ccccc1 (configuration not stated)	?	.	-13%	.	.	.
CC1CN(C(=S)SCC(=O)c2ccc(Cl)cc2)CC(C)O1 (configuration not stated)	-3%	?	-2%	17%	i	41%
CCN(CC)CCn1c(NCc2cccc(OC)c2)nc2ccccc21	-2%	-8%	-14%	-22%	i	5.6µM*
O=C1NC(=O)C(=Cc2ccc(-c3ccc(F)cc3O)o2)S1	.	.	.	26%	.	.
Cc1cc(C(=O)N/N=C/c2sc(N3CCOCC3)nc2-c2ccccc2)c(C)o1	2%	1%	6%	-17%	i	?
Cc1ccc(NC2=C(NC(=O)c3ccccc3)C(=O)c3ccccc3C2=O)cc1Cl	11µM*	?	16µM*	-8%	?	?
CCC(=O)N1CCc2cc(S(=O)(=O)NCCC(=O)Nc3cccc(SC)c3)ccc21	-20%	.	-3%	-7%	i	.
CCOC(=O)c1ccc(NC(=S)NCCc2ccc(F)cc2)cc1	-3%	?	-1%	-1%	i	10µM*
CCOC(=O)c1sc(NC(=O)CSc2n[nH]c(-c3ccccc3)n2)c(C#N)c1C	?	5.6µM*	-24%	-18%	?	1.3µM*
Cc1cccc(NC(=S)NC2CC3CCCC(C2)N3Cc2cccs2)c1 (configuration not stated)	10%	?	-37%	-25%	?	5µM*
Cc1cc(=O)[nH]c2c(C)cc(S(=O)(=O)N3CCCCC3)cc12	15%	19%	-20%	41%	i	5.6µM*
O=C(Nc1ccc(Br)cc1F)C1CCN(c2nc3ccccc3[nH]2)CC1	-21%	.	-17%	.	.	.
COc1ccc(Br)cc1C(C[N+](=O)[O-])c1c(N)n(C)c(=O)n(C)c1=O (configuration not stated)	10µM*	?	16µM*	.	.	?
CC(=O)NC(c1ccco1)c1cc(F)c2cccnc2c1O (configuration not stated)	?	.	8.9µM*	?	14µM*	.
CC1(C)CC(CCC(=O)NC(=S)Nc2ccccc2Cl)C(=O)O1 (configuration not stated)	2%	?	2%	.	?	18µM*
COc1ccc(C(=O)NC(=S)NCCc2ccccc2)cc1	-25%	?	-20%	17%	i	10µM*

From PubChem
